Source: PubChem BioAssay (NCI)
Where “and” joins values, the source holds several entries; their conditions need not be identical. Identical values can stand only once. Compounds without any hit were thinned out: in the full panel of roughly 83,000, 20% have a hit.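 The test compound was applied at a single concentration to cells in 96-well plates for 48 hours, and percent growth was recorded.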 Calls of active or inactive are those of the source. Rule for the calls: active = growth percent below 10; inactive = the rest.

What follows are compounds tested on MDA-MB-468 breast (assay: NCI-60 one-dose screen, 48 h (100 = growth as untreated, 0 = no growth, -100 = all killed)). Conditions: 10 µM unless noted.

Structure (SMILES) | growth
CCOc1cc(\C=N/N=C(N)/C(N)=N\N=C/c2ccc(O)c(OCC)c2)ccc1O | 111% (inactive)
CSCCC(NC(=O)C(Cl)Cl)C(=O)O (stereo not given) | 94.6% (inactive)
COc1ccc2sc(N(Cc3cccnc3)C(=O)c3ccc(C#N)cc3)nc2c1 | 73% (inactive)
COc1cc(-c2cc(-c3ccc(Nc4ncnc5cc(Cl)ccc45)cc3)nc(N3CCCCC3)n2)cc(OC)c1OC | 107% (inactive)
Nc1ccn(Cc2nnc(CCC(=O)c3nc4ccccc4[nH]3)o2)c(=O)n1 | 79% (inactive)
O=C(CN1CCOCC1)Nc1ccc2ncnc(Nc3ccc(OCc4cccc(F)c4)c(Cl)c3)c2c1 | -25.1% (active)
CC12O[C@H](C[C@@H](O)[C@H]1O)n1c3ccccc3c3c4c(c5c6ccccc6n2c5c31)C(=O)N(CCCN)C4=O | 17.1% (inactive)
C=C1CCC2C3(C)COC(C)(C)OC3CCC2(C)C1C/C=C1/C(=O)OCC1OC(C)=O (stereo not given) | 7.86% (active)
Fc1ccc(Nc2nnc(-c3ccc(Cl)cc3)o2)cc1 | 97.9% (inactive)
Cc1cc(C)c(C#N)c(SCC(=O)c2sc3c(C#N)c(C)cc(C)[n+]3c2[O-])n1 | 4.32% (active)
Cc1cn(-c2cc(NC(=O)c3cncc(C#Cc4cnc5ccc(OCCCS(C)(=O)=O)nn45)c3)cc(C(F)(F)F)c2)cn1 | -22.5% (active)
C#C[C@@]1(O)[C@@H](CO)O[C@@H](n2cc(Cl)c3c(N)ccnc32)[C@@H]1O | 72.3% (inactive)
O=c1c(-c2nc3ccccc3[nH]2)cc2ccccc2n1Cc1cn(Cc2ccc(N3CCOCC3)cc2)nn1 | 64.3% (inactive)
NS(=O)(=O)c1ccc(-n2nc(C(=O)N/N=C\c3ccc(F)cc3)cc2-c2ccc(Br)cc2)cc1 | 73.9% (inactive)
OC[C@@H](O)C(O[C@@H]1O[C@H](CO)[C@H](O)[C@H](O)[C@H]1O)[C@H](O)[C@@H](O)CO (stereo not given in full) | 94.7% (inactive)
OCCCc1ccccc1 | 104% (inactive)
COc1cc(/C=N\Nc2ccccc2)ccc1OC(=O)c1ccccc1 | 44.2% (inactive)
IP(CCCSc1n(Cc2ccc3ccccc3c2)c(-c2ccccc2)c(-c2ccccc2)[n+]1Cc1ccc2ccccc2c1)(c1ccccc1)(c1ccccc1)c1ccccc1 | -21.5% (active)
CCc1nn(Cc2ccccc2)c2nc(C)c(CCc3ccccc3)c(Cl)c12 | 88.3% (inactive)
COC(=O)c1nc(-c2ccc(C)cc2)oc1S(=O)(=O)c1ccc(Cl)cc1 | 101% (inactive)

Structure (SMILES) | growth
Cl.Fc1c[c-]c(-c2ccccn2)c(F)c1.[Pt].c1ccc(P(c2ccccc2)C([PH+](c2ccccc2)c2ccccc2)[PH+](c2ccccc2)c2ccccc2)cc1 | -4.27% (active)
COc1ccc2c(c1)C(C)Cc1c(Cl)ncnc1N2C (stereo not given) | -47.7% (active)
Nc1ccc(/C=N/Nc2ccnc3c(N)cccc23)c2cccnc12 | -38.4% (active)
COc1cc(-c2nn(-c3cccc(NC(=O)Nc4ccc(Cl)c(Cl)c4)c3)cc2-c2ccncc2)ccc1Cl | 2.14% (active)
CC(=O)[C@@H]1CC[C@]2(C(N)=O)CC[C@]3(C)[C@H](CC[C@@H]4[C@@]5(C)CCCNC(C)(C)[C@@H]5CC[C@]43C)[C@@H]12 | 82.2% (inactive)
CCN(C)CCCOc1ccc(/C(=C(\C)Cc2cccc(OC)c2)c2ccc(OC(C)=O)cc2)cc1 | 101% (inactive)
COc1ccc(C(=O)C(=O)c2ccccc2)cc1 | 101% (inactive)
Nc1nc(N)c2cc(Sc3ccc(Cl)cc3)ccc2n1 | 18.7% (inactive)
C[C@@H]1CC[C@@]2(OC1)O[C@H]1C[C@H]3[C@@H]4CC=C5C[C@@H](O[C@@H]6O[C@H](CO)[C@@H](O[C@@H]7O[C@@H](CO)[C@H](O)[C@H]7O)[C@H](O)[C@H]6O[C@@H]6O[C@@H](C)[C@H](O)[C@@H](O)[C@H]6O)CC[C@]5(C)[C@H]4CC[C@]3(C)[C@H]1[C@@H]2C | -40.3% (active)
CCOC(=O)c1sc2nc(-c3cccc(OC)c3)nc(N3CCOCC3)c2c1C | 81.2% (inactive)
O=C(Nc1ccc2c(ccn2Cc2ccccn2)c1)c1ccnnc1 | 89.7% (inactive)
COc1ccc(C(=O)C[C@]2(O)C(=O)Nc3c(Cl)ccc(Cl)c32)cc1 | -7.27% (active)
CN(C)c1ccc2nc3ccc(=[N+](C)C)cc-3sc2c1 | -31.5% (active) and -9.26% (active) and -4.98% (active)
N#Cc1ccc(N2Cc3cc(Cl)ccc3OC3=C2C(=O)N(Cc2ccc(F)cc2)C3=O)cc1 | -68.2% (active)
COc1cc(NCCCN=C(N)NC(N)=NC(C)C)c2ncccc2c1 | -34.2% (active)
CCCCC/C=C/C(C)=C/C1CC(C)C/C=C/CCC(O)C(OC(N)=O)CCC(C)CC(O)C(C)C(=O)O1 (stereo not given) | 94.9% (inactive)
CCn1cc(C(=O)NNC(=S)Nc2ccc(C)cc2)c(=O)c2ccc(C)nc21 | 88% (inactive)
COc1ccc2c3c([nH]c2c1)C(=O)c1nc(C)ccc1C3=O | 14.8% (inactive)
CN1CCN(CCCOc2cccc3nc(Nc4ccc(Cl)c(C(F)(F)F)c4)ccc23)CC1 | -2.83% (active)
CC(O)c1cc2ccccc2c(=O)o1 (stereo not given) | 98.7% (inactive)
